In PubChem BioAssay (EPA / NIEHS):
Calls of active or inactive are those of the source. The calls were made as follows: active = hit-call score of the fitted dose curve at least 0.9, where 1 is the maximum; inactive = score below 0.9.

Molecular target: Myc proto-oncogene protein (Homo sapiens) (UniProt P01106)
Assay: ATG_Myc_CIS: Attagene CIS-FACTORIAL HepG2 Assay for human Myelocytomatosis (Myc) Proto-Oncogene Transcription Factor (AID 2282990)
Conditions: HepG2, Attagene cis-reporter transcription factor activity; actives raise or lower the signal
Procedure: ATG_CIS is a cell-based, multiplexed-readout assay that uses HepG2, a human liver cell line, with measurements taken at 24 hours after chemical dosing in a 24-well plate.ATG_Myc_CIS is one of 52 assay component(s) measured or calculated from the ATG_CIS assay. It is designed to make measurements of mRNA induction, a form of inducible reporter, as detected with fluorescence intensity signals by Reverse transcription polymerase chain reaction (RT-PCR) and Capillary electrophoresis technology.Data from the assay component ATG_Myc_CIS was analyzed into 1 assay endpoint. This assay endpoint, ATG_Myc_CIS, was analyzed with bidirectional fitting relative to DMSO as the negative control and baseline of activity. Using a type of inducible reporter, measures of mRNA for gain or loss-of-signal activity can be used to understand the reporter gene at the transcription factor-level as they relate to the gene MYC. Furthermore, this assay endpoint can be referred to as a primary readout, because this assay has produced multiple assay endpoints where this one serves a reporter gene function. To generalize the intended target to other relatable targets, this assay endpoint is annotated to the dna binding intended target family, where the subfamily is basic helix-loop-helix leucine zipper.
Human liver HepG2 cells are transiently transfected with multiple reporter transcription units (MRTUs) in 6-well plates using FuGene 6 reagent (Roche; 3 ml FuGene/1 mg DNA). The MRTU constructs are regulated by a cis-regulating element (promoter). […] A major difference between the CIS and TRANS system is that in CIS activities of endogenous TFs are measured, whereas the TRANS assay evaluates changes in activities of exogenous, chimeric NR-Gal4 proteins. […] At the end of 24 hour incubation, total RNA was isolated using TriZol reagent (Invitrogen). The isolated RNA is then reverse-transcribed using oligo(dT) primer and Mo-MLV reverse transcriptase (Invitrogen) with DNAse I (Ambion) treatment for 30 min. The one-tenth of the produced cDNA was amplified by PCR using Taq DNA polymerase (Invitrogen) and two reporter sequence-specific primers. The PCR products were fluorescently labeled by primer extension with 6-arboxyfluorescein (6-FAM) 5'-labeled reporter sequence-specific primer (2 min at 95 C, 20 s at 68 C and 10 min at 72 C) and these products were digested with 5U of HpaI (New England Biolabs) for 2h at 37 C. The fragments were purified using Qiaquick PCR columns (Qiagen), analyzed on an ABI 3130xL genetic analyzer (Applied Biosystems) with peak positions identified by using a set of X-rhodamine (ROX)-labeled MapMarker1000 molecular weight standards (BioVentures). The raw capillary electrophoresis data was processed using Attagraph software (Attagene).

Sequence of Myc proto-oncogene protein (Homo sapiens) (P01106 whole entry, looked up): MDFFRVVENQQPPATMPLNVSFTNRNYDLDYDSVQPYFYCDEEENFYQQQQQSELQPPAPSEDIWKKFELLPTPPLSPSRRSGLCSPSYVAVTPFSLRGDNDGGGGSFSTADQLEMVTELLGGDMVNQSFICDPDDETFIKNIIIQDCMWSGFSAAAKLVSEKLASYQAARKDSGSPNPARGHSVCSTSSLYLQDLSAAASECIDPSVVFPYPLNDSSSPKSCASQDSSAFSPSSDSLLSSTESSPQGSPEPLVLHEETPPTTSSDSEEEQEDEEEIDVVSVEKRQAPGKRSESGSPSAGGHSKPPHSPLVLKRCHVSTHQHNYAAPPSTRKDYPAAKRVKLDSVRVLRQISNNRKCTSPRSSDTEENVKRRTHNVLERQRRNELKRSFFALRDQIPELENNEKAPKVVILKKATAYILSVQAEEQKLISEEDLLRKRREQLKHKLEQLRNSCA

outcome, inactive:
CCc1c(C)cc(N)c(CC)c1N, FC1(F)C(F)(F)C(F)(F)C2(F)C(F)(C1(F)F)C(F)(F)C(F)(F)C1(F)C(F)(F)C(F)(F)C(F)(F)C(F)(F)C12F (stereo not given), CN1[C@@H]2CC(OC(=O)[C@H](CO)c3ccccc3)C[C@H]1[C@@H]1O[C@@H]12 (stereo not given in full), CC1(C)C(=O)N(Br)C(=O)N1Cl, CCCCCCCCCC=O, CC(C)c1ccc(C(C)C)cc1, Clc1ccc2c(c1)C(N1CCNCC1)=Nc1ccccc1O2, CC(C)CCCCCCCOC(=O)c1ccc(C(=O)OCCCCCCCC(C)C)c(C(=O)OCCCCCCCC(C)C)c1, Cc1ccc(C=O)cc1, CSc1nc(NC2CC2)nc(NC(C)(C)C)n1, CCCCC(CC)COCCC#N (stereo not given), CN(CCOc1ccc(CC2SC(=O)NC2=O)cc1)c1ccccn1 (stereo not given), CC(C)C1CCC(O)CC1 (stereo not given), CC(C)(C)C(=O)c1ccccc1, CNC[C@H](O)c1cccc(O)c1, CO[Si](C)(OC)c1ccccc1, Sc1nc(S)nc(S)n1, CC(C)(C)c1cc(CCC(=O)NN)cc(C(C)(C)C)c1O, OCCOc1cccc(OCCO)c1, O=C(O)CN(CCN(CC(=O)O)CC(=O)O)CCN(CC(=O)O)CC(=O)O, Nc1ccc(S(N)(=O)=O)cc1, O=c1oc(=O)c2cc3c(=O)oc(=O)c3cc12, C=CCOC(=O)CCC1CCCCC1, Cc1ccc(C=O)s1, CCCC(=O)OCCC(C)CCC=C(C)C (stereo not given), O=C(O)c1cccc([N+](=O)[O-])c1, CC(=O)OCCC(C)CC(C)(C)C (stereo not given), CCCCOCCOCCSC#N, Nc1ccc(F)c([N+](=O)[O-])c1, CCCc1c(OCCCOc2ccc(OCC(=O)O)cc2)ccc(C(C)=O)c1O, COc1nc(C)nc(N)n1, CC(C)=CCC/C(C)=C/COC=O, C[Si](O[Si](C)(C)C)O[Si](C)(C)C, Cc1ccc(C(=O)O)o1, O=C(O)c1ccc([N+](=O)[O-])cc1, CC(=O)Nc1ccc(CC(=O)O)cc1, CC1COc2ccccc2N1C(=O)C(Cl)Cl (stereo not given)

AC50, active:
C=CC(C)(O)CCC=C(C)CCC=C(C)C (stereo not given) 181 µM, Cc1ccc(O)c(C(C)(C)C)c1 79.5 µM, Nc1cc(Cl)c(O)c(Cl)c1 100 µM
